Reference: publication PMC7819943, “Rice protein-binding microarrays: a tool to detect cis-acting elements near promoter regions in rice”
Over roughly 35,000 sequences, “fluorescence intensity (a.u.)” has its median near 10,000; the highest 2% begin near 52,000. The sample holds the highest values, similar sequences and a random draw of the others, so the mix is not that of the screen.

molecular target: T1, OsWOX13 (Oryza sativa, UniProt Q5QMM3 1-267); experiment: protein-binding microarray (RPBM); PBS, 2% BSA, 51.3 ng/ul salmon testes DNA, 50 uM zinc acetate, 200 nM TF, 25 C, 1 h; high values mean tight binding; conditions: protein: recombinant; tags: N-terminal polyhistidine and DsRed monomer fusion (pET32a); label: CyDye5-dUTP incorporated in the synthesized complementary strand; 3' TTTTT single-stranded linker to array surface; dsDNA, one strand shown
T1 sequence: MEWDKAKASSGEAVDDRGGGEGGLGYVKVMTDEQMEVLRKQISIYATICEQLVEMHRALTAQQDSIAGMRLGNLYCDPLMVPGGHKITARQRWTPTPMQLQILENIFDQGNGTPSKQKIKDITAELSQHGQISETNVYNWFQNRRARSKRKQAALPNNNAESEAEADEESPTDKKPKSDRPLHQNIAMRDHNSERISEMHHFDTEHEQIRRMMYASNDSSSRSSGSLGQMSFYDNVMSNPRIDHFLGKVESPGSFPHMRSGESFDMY
Procedure, shortened: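 An Axon 4000B scanner gave the binding signal as per-feature fluorescence intensity in arbitrary units. This followed washing of a custom Agilent array that had been incubated for 1 h at 25 °C with 200 nM protein in PBS, 2% BSA, salmon testes DNA and 50 µM zinc acetate. The proteins were transcription factors fused at the N-terminus to polyhistidine and DsRed, expressed in E. coli BL21-CodonPlus and purified on Ni–NTA.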

First: TCAGATTAGTTGACTAGCAAGCTACTCCTAGTACAGGTTACGGAGTCACCTAGTGCAG
Second: TAATTATTGACTAATATATTAATTAATATAATGTAATTTACGGAGTCACCTAGTGCAG
The binding signal of the first is lower: 6290 fluorescence intensity (a.u.) for the first, 22700 fluorescence intensity (a.u.) for the second.

Going from “TGTTTATAACTGTAATGACATATAAGCACCACATAGGGGCCGGAGTCACCTAGTGCAG” to “CAGCCCTTAATTGAATTTGGCCCAGCTAGTTCCCGGGCCCCGGAGTCACCTAGTGCAG”, the binding signal rises from 5560 fluorescence intensity (a.u.) to 30600 fluorescence intensity (a.u.).

Going from “GTTGATTGGGTAAATCATATGATCGTAATGTATTGTGAATCGGAGTCACCTAGTGCAG” to “ATAAATGATTGGAGGATTTGTTGTGACTTTTCCACAATGTCGGAGTCACCTAGTGCAG”, the binding signal falls from 64600 fluorescence intensity (a.u.) to 58200 fluorescence intensity (a.u.).

Compared with “AGTTTTCTGTTCAATGATTTGGTTGAATCAAATTGTTCCTCGGAGTCACCTAGTGCAG”, “CTAATTAATTTGTTCCCTTAATTGGCACTTTGAATCTAAGCGGAGTCACCTAGTGCAG” is higher in binding signal: 4400 fluorescence intensity (a.u.) for the first, 58300 fluorescence intensity (a.u.) for the second.

First: GTATTGTGATTTGTGAATCAGTGAATATGTGAATGTGATTCGGAGTCACCTAGTGCAG
Second: TTGTAAATGACTGATTTGGATGTGAATTAATCGTTGTTGTCGGAGTCACCTAGTGCAG
The binding signal of the first is lower: 13200 fluorescence intensity (a.u.) for the first, 28400 fluorescence intensity (a.u.) for the second.

Going from “ATGTGTAAATTGAATTAATGGAGTTGGTTGTGAAATCGTTCGGAGTCACCTAGTGCAG” to “ACAATTTGATTGCTTCCTTTCAACATTGTGGTTGGTGATCCGGAGTCACCTAGTGCAG”, the binding signal rises from 25300 fluorescence intensity (a.u.) to 30500 fluorescence intensity (a.u.).

First: CCTTTTAATTGAAAAGCTCCTTATTGGCTTCCCACCTAAGCGGAGTCACCTAGTGCAG
Second: GATTAATCCAATTGACTTTGATGAGGATGTGCCACTATTTCGGAGTCACCTAGTGCAG
The binding signal of the first is higher: 46900 fluorescence intensity (a.u.) for the first, 6820 fluorescence intensity (a.u.) for the second.

Going from “GGTGATTTGATTCAAATTCAATCCGATCCTTTGTTGGTTTCGGAGTCACCTAGTGCAG” to “GACTGGGAGGATGAGGGGTGGGTGGGTGTGGCTGCTTCTGCGGAGTCACCTAGTGCAG”, the binding signal falls from 53400 fluorescence intensity (a.u.) to 4110 fluorescence intensity (a.u.).

Going from “CGATCTAATTGTGAATCCTCTACCCTAGAGGACCTCCTATCGGAGTCACCTAGTGCAG” to “AGTTTTAGCCTAAATTGGGTAAATTATATTTTAACCGTAACGGAGTCACCTAGTGCAG”, the binding signal rises from 4020 fluorescence intensity (a.u.) to 11600 fluorescence intensity (a.u.).

Compared with “TCAGTAACATTATTGGTTAAATTTTAAATTTTGAATAGGCCGGAGTCACCTAGTGCAG”, “AATTGTTTGATTGAAATTAATGTACTCTTGAATGGATAAACGGAGTCACCTAGTGCAG” is higher in binding signal: 5870 fluorescence intensity (a.u.) for the first, 32600 fluorescence intensity (a.u.) for the second.

First: GCTGACTAATTATGTAACAGGGGTCAAACAAGTAGGTGGACGGAGTCACCTAGTGCAG
Second: GGTAGAAATAAGGATTGATTGAGATTCACCTACCTTTTCTCGGAGTCACCTAGTGCAG
The binding signal of the first is lower: 20400 fluorescence intensity (a.u.) for the first, 37500 fluorescence intensity (a.u.) for the second.

First: TCCACCGCGACATGTGATTGGAGGTAAGAGCATGTGAACCCGGAGTCACCTAGTGCAG
Second: ATTGATTTGAATTCCAAATTTGTAATGATGTTGATCACCTCGGAGTCACCTAGTGCAG
The binding signal of the first is lower: 5650 fluorescence intensity (a.u.) for the first, 39400 fluorescence intensity (a.u.) for the second.

Compared with “GCAGAAATGATTGCACTTCAATTATTGAGTAAAACAGATTCGGAGTCACCTAGTGCAG”, “AAATGTGATTTTGTAATTTCCCCTTTGAATTTTCATCAAACGGAGTCACCTAGTGCAG” is lower in binding signal: 30000 fluorescence intensity (a.u.) for the first, 8970 fluorescence intensity (a.u.) for the second.

Compared with “CTTTGTAATTGGAGTCAATCAAATTGAATGATTTCCCTTTCGGAGTCACCTAGTGCAG”, “GAGATTGATTGCATATCAGAAGTAAATGATTTCAACAGATCGGAGTCACCTAGTGCAG” is lower in binding signal: 58900 fluorescence intensity (a.u.) for the first, 54400 fluorescence intensity (a.u.) for the second.

First: GCTCCTGATTTGCCTGATCAGATCAACAGATTAGCATGATCGGAGTCACCTAGTGCAG
Second: TAGGATTATGTTGGTGATGATGATGACTAGTGTGCCTGAACGGAGTCACCTAGTGCAG
The binding signal of the first is higher: 23600 fluorescence intensity (a.u.) for the first, 4220 fluorescence intensity (a.u.) for the second.

Going from “ATAGTTAACAAAATTTGACAGCAAACTAAATGTAACCATTCGGAGTCACCTAGTGCAG” to “TACCCATCACCAAAATTACCATAAACACAACATACTTAGGCGGAGTCACCTAGTGCAG”, the binding signal falls from 27800 fluorescence intensity (a.u.) to 4380 fluorescence intensity (a.u.).

First: CAAAATTGAAAACTTCTTATTTGAAATTCAAAACTTTCAACGGAGTCACCTAGTGCAG
Second: ATATAAATTTGGAACAAATTCAACATCATGTTATCCTAGGCGGAGTCACCTAGTGCAG
The binding signal of the first is higher: 10200 fluorescence intensity (a.u.) for the first, 4060 fluorescence intensity (a.u.) for the second.

Going from “TTGACTTAAATTATAATTTTAAACCATATATTATAATTGGCGGAGTCACCTAGTGCAG” to “TAAATTGACAAATTCAACCTAGGCCTGGACTTATTTGGCGCGGAGTCACCTAGTGCAG”, the binding signal rises from 31400 fluorescence intensity (a.u.) to 57500 fluorescence intensity (a.u.).

Compared with “AACTTATATAAGTTAAATTTAAACTTATATGTTTGTGGGGCGGAGTCACCTAGTGCAG”, “CATATAAATTGACAACTTCTACTTAAACCTGACATGTGGGCGGAGTCACCTAGTGCAG” is higher in binding signal: 4170 fluorescence intensity (a.u.) for the first, 54500 fluorescence intensity (a.u.) for the second.

Going from “TTTGCTAGATTGGAGCAAATCGCATATTCTTAACCCCACCCGGAGTCACCTAGTGCAG” to “GTTTCGTCTCGTAATTTACACGCAATCTGTGTAATTAGTTCGGAGTCACCTAGTGCAG”, the binding signal falls from 21600 fluorescence intensity (a.u.) to 7230 fluorescence intensity (a.u.).

Compared with “CTAAAATTTAATTAATCATACGACAGTGAATTTCTCATTTCGGAGTCACCTAGTGCAG”, “TCAGACAAATTAAGTTTTAGCTTAGCTTATCACTTAACGGCGGAGTCACCTAGTGCAG” is lower in binding signal: 20300 fluorescence intensity (a.u.) for the first, 7680 fluorescence intensity (a.u.) for the second.

With “AAATTCCGAATTTGATTCTTAATTAAGGCGAGCTATTCACCGGAGTCACCTAGTGCAG” the binding signal was 3490 fluorescence intensity (a.u.).
